The record followed here is PubChem BioAssay (NCI).

About 83,000 compounds went through this panel and 20% of them were active in at least one assay; those are over-represented in the sample as a whole.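 Growth was measured after 48 h exposure to one concentration of compound in 96-well plates. Values under 10 count as active.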 Values without a mark were called inactive. Calls of active or inactive are those of the source.

Common to all, as to experiment: NCI-60 one-dose screen, 48 h (100 = growth as untreated, 0 = no growth, -100 = all killed)
Common to all, as to details: 10 µM unless noted

For assay [1], the system named is OVCAR-8 ovarian.
Assay [2] has as its system OVCAR-5 ovarian.
For assay [3], the system named is OVCAR-4 ovarian.
Assay [4] has as its system SK-OV-3 ovarian.
In assay [5] the test system is OVCAR-3 ovarian.
In assay [6] the test system is HS 578T breast.
Assay [7] concerns NCI/ADR-RES ovarian.
The subject of assay [8] is T-47D breast.
The test system of assay [9] is BT-549 breast.
The subject of assay [10] is MDA-MB-435 melanoma.
Assay [11] has as its system SW-620 colon.
For assay [12], the system named is MCF7 breast.
In assay [13] the test system is HCT-116 colon.
In assay [14] the test system is HCC-2998 colon.
In assay [15] the test system is KM12 colon.
Assay [16] relates to IGROV1 ovarian.

Turning to `CC(C)NS(=O)(=O)c1cccc(-c2ccc3c(=O)n(CCCN)c4c(c3c2)C(=O)c2ccccc2-4)c1`, the growth is 97.6% in [1]; 109% in assay [2]; 85.2% in assay [3]; 107% in assay [4]; 99% in [5]; 105% in assay [6]. For the same compound, the growth in [7] is 98.6%; in [8], 103%; in assay [9] it was 99.8%; in [10] it was 107%; in assay [11] it was 92.4%; in assay [12], 101%. The growth in assay [13] was 96.6%; in assay [14], 105%; in [15], 98.9%.
On to `COc1ccc([C@H]2[C@@H](F)C(=O)N2c2cc(OC)c(OC)c(OC)c2)cc1F`, for which the growth in assay [2] is 43.6%; in [3], 54.9%; in [4], 33.4%; in assay [16] it was 31.9%; in assay [5] it was -4.18% (active); in assay [6], 25.5%. Moreover, the growth in assay [7] is 8.4% (active); in assay [8] it was 74.9%; in assay [9], 15.3%; in [10], 0.354% (active); in assay [11], 28.7%; in assay [12], 12.8%. The growth in assay [13] is 5.59% (active); in assay [14] it was 32.9%; in assay [15], 10.7%.
Turning to `CN1CCN(/C=C2\CC(C(=O)NCc3ccc(Cl)cc3Cl)NC2=O)CC1` (stereo not given), the growth was 99.1% in assay [1]; 110% in assay [2]; 110% in assay [3]; 107% in [4]; 109% in assay [16]; 108% in [5]. The growth in assay [6] is 103%; in assay [7], 107%; in [8] it was 113%; in assay [9], 136%; in [10], 119%; in assay [11], 98%. In addition, the growth in [12] was 103%; in assay [13], 110%; in assay [14] it was 101%; in assay [15], 103%.
Consider `Cc1nc2sc(C(=O)Nc3ccccc3Cl)c(N)c2cc1C(C)O` (stereo not given), for which the growth is 95% in assay [1]; 97.8% in assay [2]; 97.9% in assay [3]; 78.7% in [4]; 92.9% in assay [16]; 88.8% in assay [5]. Moreover, the growth in assay [6] was 88.1%; in assay [7], 71.7%; in [8] it was 86.4%; in [9] it was 78.8%; in assay [10], 5.06% (active); in assay [11], 57.6%. In addition, the growth is 48.6% in assay [12], 67.8% in assay [13], 84.5% in assay [14] and 56.1% in assay [15].
Take `CC1CCN(CCCCCOc2ccc3oc4ccccc4c(=O)c3c2)CC1`: the growth in assay [1] was 81%; in [2], 88.4%; in [3], 77.3%; in [4] it was 93.9%; in assay [16], 68.9%; in assay [5] it was 87.6%. For the same compound, the growth in assay [6] was 70.3%; in assay [7], 78.3%; in [8] it was 67.6%; in [9] it was 80.3%; in assay [10] it was 79.9%; in assay [11], 81.7%. Besides, the growth is 68.3% in assay [12], 52.7% in assay [13], 79.5% in assay [14] and 69.9% in assay [15].
On to `COCCc1n(Cc2ccc3ccccc3c2)c2ccccc2[n+]1Cc1ccc2ccccc2c1`, for which the growth in assay [1] was -54.6% (active); in assay [2], -2.95% (active); in assay [3] it was -4.37% (active); in assay [4], -14.6% (active); in [16] it was -63.4% (active); in assay [5], -72.8% (active). In addition, the growth is -6.4% (active) in [6]; 84.4% in assay [7]; -16.7% (active) in assay [8]; -48.5% (active) in [9]; -87.5% (active) in assay [10]; -73.7% (active) in assay [11]. Besides, the growth in assay [12] was -68.1% (active); in [13], -81.2% (active); in assay [14], -78.1% (active); in assay [15], -86.2% (active).
Consider `COc1ccc(C(=S)c2cc(OC)c(OC)c(OC)c2)cc1OC(=O)CCl`, for which the growth in [1] was 14.4%; in assay [2] it was 66.9%; in [3] it was 52.9%; in [4], 25.3%; in assay [16], 24.4%; in assay [5], 8.17% (active). In addition, the growth is 37.8% in [6]; 7.4% (active) in [7]; 62.6% in assay [8]; 12.1% in assay [9]; -8.11% (active) in assay [10]; 29.5% in [11]. Besides, the growth in assay [12] is 15%; in assay [13] it was 9.73% (active); in [14], 31.2%; in assay [15], 13.9%.
As for `CCOCc1cc(C(C)(C)C)ccc1O`, the growth in assay [1] is 95.4%; in assay [2] it was 105%; in [3], 103%; in assay [4], 97.8%; in assay [5], 115%; in [6] it was 99.2%. Moreover, the growth in assay [7] was 103%; in assay [8] it was 98.6%; in assay [9], 104%; in assay [10], 102%; in assay [11], 93.4%; in assay [12] it was 97.6%. For the same compound, the growth in [14] is 104%; in assay [15] it was 106%.
As for `COc1cc(NC(=O)c2cc(O)c(C/C=C(\C)CCC=C(C)C)c(O)c2)cc2c1O[C@]1(C)CC[C@@H](O)C(C)(C)[C@H]1C2`, the growth was 23.5% in assay [1]; 44.9% in assay [2]; 29.6% in assay [3]; 26.9% in assay [4]; 20% in assay [16]; -12.1% (active) in [5]. Besides, the growth in assay [6] is 18.4%; in assay [7] it was 65%; in assay [8], 18%; in assay [9], 0.27% (active); in [10], 10.2%; in assay [11], 9.02% (active). The growth in assay [12] is 8.42% (active); in assay [13] it was 10.8%; in assay [14] it was 16.4%; in [15] it was 7.44% (active).
